Data: PubChem BioAssay
Calls of active or inactive are those of the source.

Key:
Albumin (Bos taurus) = Albumin (Bos taurus) (UniProt P02769); test: bovine serum albumin binders on microarray, profiling panel, artefact control for SMM control protein annotation, biochemical, small-molecule microarray, Alexa647 label, 635/667 nm fluorescence (AID 1118); settings: BSA-A647 binding, fluorescence 635 nm, higher = more signal;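 note: score merges 667 nm emission intensity and signal-to-noise per printed compound spot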
Sequence of Albumin (Bos taurus) (P02769 whole entry, looked up): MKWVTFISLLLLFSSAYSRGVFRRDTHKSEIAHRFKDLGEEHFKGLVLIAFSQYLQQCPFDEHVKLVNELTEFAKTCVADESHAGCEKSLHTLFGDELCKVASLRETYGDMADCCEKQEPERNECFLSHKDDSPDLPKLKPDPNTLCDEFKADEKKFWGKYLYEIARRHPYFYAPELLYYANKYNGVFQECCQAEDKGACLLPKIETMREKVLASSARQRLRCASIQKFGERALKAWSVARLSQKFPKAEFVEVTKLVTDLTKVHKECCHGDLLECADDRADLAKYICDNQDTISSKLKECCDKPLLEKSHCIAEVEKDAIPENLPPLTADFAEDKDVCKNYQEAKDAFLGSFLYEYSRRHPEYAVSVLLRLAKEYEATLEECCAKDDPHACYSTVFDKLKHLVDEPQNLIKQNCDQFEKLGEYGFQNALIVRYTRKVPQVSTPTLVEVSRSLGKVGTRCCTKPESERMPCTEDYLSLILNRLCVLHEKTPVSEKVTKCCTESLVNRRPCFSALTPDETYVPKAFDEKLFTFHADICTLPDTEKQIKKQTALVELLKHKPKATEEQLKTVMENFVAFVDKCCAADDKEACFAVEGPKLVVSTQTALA

[1] = small-molecule microarray binders of probe aXIP, primary screen, biochemical, NeuroSMM set, 635/667 nm fluorescence (AID 1119); settings: higher = more signal, called active from +8 up or from −8 down;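 note: probe is the protein aXip251-270 applied at 1 µg/mL to compound-printed slides; binding of probe to printed compounds measured as 667 nm fluorescence plus signal to noise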
[2] = small-molecule binders of probe aNOTCH3, primary screen, biochemical, small-molecule microarray, 635/667 nm fluorescence (AID 1120); settings: higher = more signal;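 note: probe is a biotin-tagged antibody raised against NOTCH3 rather than NOTCH3 protein; score merges spot fluorescence near 667 nm with spot signal to noise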
[3] = small-molecule binders of probe aNOTCH2, primary screen, biochemical, small-molecule microarray, 635/667 nm fluorescence (AID 1121); settings: higher = more signal;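 note: score merges feature fluorescence read at 667 nm with its signal to noise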
[4] = molecular target: Carbonic anhydrase 2 (Homo sapiens) (UniProt P00918); test: CAII small-molecule binders, profiling panel, biochemical, small-molecule microarray, Alexa647-labelled CAII (AID 1122); settings: CAII-A647 binding fluorescence, higher = more signal
[5] = COS7 lysate on small-molecule microarray, probe aHis, 635 nm (AID 1123); settings: COS7 cell lysate, fluorescence, higher = more signal;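 note: z-score combines 667nm fluorescence intensity with signal-to-noise per printed compound spot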
[6] = compound binding in COS7 lysate, probe aLAP1, primary screen, cell lysate, small-molecule microarray (AID 1124); settings: probe aLAP1, fluorescence, higher = more signal;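 note: lysate comes from COS7 cells expressing LAP1 and is applied at 0.3 µg/mL; score merges spot fluorescence near 667 nm with signal-to-noise over triplicate slides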
Sam68 (KHDRBS1) = test: Sam68 small-molecule binders, primary screen, biochemical, small-molecule microarray, 635 nm fluorescence (AID 1125); settings: small-molecule microarray binding, higher = more signal;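 note: score merges 667 nm channel intensity with signal to noise over triplicate slides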
[7] = test system: Chordin-like protein 2 (CHRDL2); test: CHRDL2 small-molecule binders, primary screen, biochemical, small-molecule microarray, 635 nm fluorescence (AID 1126); settings: small-molecule microarray binding, fluorescence 635 nm; higher = more signal;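 note: printed compound slides probed with Chrdl2 protein at 4 µg/mL for 1 h at 4 C; score merges 667 nm emission intensity with signal to noise over three replicate slides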
[8] = molecular target: Concanavalin-A (Canavalia ensiformis) (UniProt P02866); test: ConA small-molecule binders, primary screen, artefact control for SMM control protein annotation, biochemical, small-molecule microarray, Alexa647 label, 635 nm (AID 1127); settings: ConA-A647 binding fluorescence, higher = more signal;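 note: z combines 667 nm emission intensity with signal-to-noise across three replicate slides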
Sequence of Concanavalin-A (Canavalia ensiformis) (P02866 whole entry, looked up): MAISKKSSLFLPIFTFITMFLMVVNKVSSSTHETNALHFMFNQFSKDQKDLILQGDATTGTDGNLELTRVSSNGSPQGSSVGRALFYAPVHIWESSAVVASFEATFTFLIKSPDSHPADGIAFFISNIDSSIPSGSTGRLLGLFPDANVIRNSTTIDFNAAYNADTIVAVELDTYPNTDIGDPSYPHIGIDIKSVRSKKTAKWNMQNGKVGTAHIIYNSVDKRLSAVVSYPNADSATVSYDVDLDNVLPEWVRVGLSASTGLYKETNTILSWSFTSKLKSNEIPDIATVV

Compound | composite z-score (Albumin (Bos taurus)) | composite Z-score [1] | composite z-score [2] | composite z-score [3] | composite z-score [4] | composite z-score [5] | composite z-score [6] | composite z-score (Sam68 (KHDRBS1)) | composite z-score [7] | composite z-score [8]
CCC(CC)C(O)C1C=CC2C(=O)N(c3ccccc3)C(=O)C2N1Nc1ccc(C(C)C)cc1 (stereo not given) | 0.682 | 0.15 (inactive) | 0.213 | 0.197 | 0.691 | 2.24 | 0.359 | 1.3 | -0.0149 | 0.922
NCCCCCNC(=O)[C@@H]1C[C@@H]2C(=O)NCC(=O)N2[C@@H]1c1cccc(OCCO)c1 | 0.411 | 0.401 (inactive) | 0.154 | -0.0366 | 0.443 | 0.506 | 0.954 | 1.32 | 0.788 | 1.17
CC(CO)N1C(=O)[C@@H]2[C@H]3C(=O)OCC=C[C@H]3OC23C=CCN(Cc2ccccc2)C(=O)[C@@H]13 (stereo not given in full) | 0.407 | -0.106 (inactive) | -0.308 | -0.22 | 0.905 | -0.851 | -0.419 | -1.17 | -0.42 | -0.325
NC(=O)NCC#Cc1ccc2c(c1)[C@]1(C(=O)N2)[C@H](C(=O)NC[C@H](O)c2ccccc2)[C@H]2C(=O)O[C@H](c3ccccc3)[C@H](c3ccccc3)N2[C@@H]1c1ccc(OCCO)cc1 | -0.397 | 0.491 (inactive) | 0.233 | -0.0449 | 0.377 | 0.791 | 0.587 | 1.01 | -0.0806 | 0.798
C=CCC(OC(C)=O)[C@@H]1[C@@H](N(Cc2ccc(-c3cccc(C(F)(F)F)c3)o2)C(=O)c2ccc(C)cc2)c2cc(OCCCO)ccc2N1C(=O)c1ccc2ccccc2c1 (stereo not given in full) | 0.149 | -0.0045 (inactive) | -0.0377 | -0.14 | 0.151 | 0.387 | -0.0397 | -0.285 | 0.287 | 0.0961
C=CCNC(=O)[C@H]1[C@@H]2C(=O)O[C@@H](c3ccccc3)[C@@H](c3ccccc3)N2[C@@H](c2ccc(O)cc2)[C@]12C(=O)N(C(=O)OCCOC)c1ccccc12 | 0.299 | 0.255 (inactive) | -0.091 | 0.0487 | 0.385 | 2.18 | 0.701 | 1.17 | 0.0889 | 0.745
NC(=O)NCC#Cc1ccc2c(c1)[C@]1(C(=O)N2)[C@H](C(=O)O)[C@H]2C(=O)O[C@H](c3ccccc3)[C@H](c3ccccc3)N2[C@@H]1c1ccc(OCCO)cc1 | 0.351 | -0.131 (inactive) | -0.161 | -0.143 | 0.355 | 0.822 | 0.613 | 1.27 | 0.241 | 0.962
COC1OC[C@]2(C)[C@H]3C4=C(CN2C(=O)OC(C)(C)C)[C@H](C)C(CO)C(CO)C4CC[C@@H]13 (stereo not given in full) | 1.1 | 0.0112 (inactive) | 0.239 | 0.35 | 0.805 | 2.88 | 0.875 | 1.31 | -0.675 | 1.17
COC(=O)[C@H](Cc1ccccc1)N1CC(/C=C/C2CC2)=C[C@H]1[C@H](O)Cc1ccccc1 | 0.59 | -0.0662 (inactive) | -0.095 | -0.14 | 0.456 | 0.726 | 0.148 | 1.2 | 0.732 | 0.981
CCOC(=O)C1CCCCN1 (stereo not given) | 0.351 | 0.104 (inactive) | 0.77 | 0.435 | 0.175 | 0.437 | 0.471 | 0.983 | 0.47 | 0.562
[N-]=[N+]=Nc1ccccc1C[C@]1(C(=O)N2CCOCC2)N=C(c2ccc(OCCCO)cc2)O[C@H]1c1ccccc1 | 0.806 | 0.339 (inactive) | -0.0902 | -0.204 | 0.627 | 1.99 | 0.221 | 1.36 | 0.764 | 1.15
CC(CO)N1C(=O)[C@@H]2[C@H]3C(=O)OCC=C[C@H]3OC23C=CCN(C(C)(C)C)C(=O)[C@@H]13 (stereo not given in full) | -0.0964 | 1.03 (inactive) | -0.242 | -0.125 | 0.852 | -0.856 | -0.604 | -1.05 | -0.508 | 0.251
CCOC(=O)C[C@H]1[C@H](OC(=O)c2ccccc2-c2ccccc2)[C@@H](NC(=O)c2ccc(-c3ccccc3)cc2)c2cc(OCCCO)ccc2N1C(=O)c1ccc2ccccc2n1 | 0.275 | 0.367 (inactive) | 0.0715 | -0.0441 | 0.131 | 0.406 | 0.272 | 1.06 | 0.304 | 0.513
C=C(/C(=C/C[C@@H](OC(C)=O)c1cccc(OCCO)c1)c1cc(C(=O)OC)ccc1OC)C(C)C | 0.805 | 0.142 (inactive) | -0.0014 | -0.177 | 0.447 | 0.206 | 0.0418 | 0.531 | 0.0865 | 0.574
O=C1N(Cc2ccccc2)Cc2ccccc2[C@@H]2OC(c3ccc(OCCCO)cc3)=N[C@]12CCS(=O)(=O)c1ccccc1 | -0.0561 | 1.52 (inactive) | 0.0876 | 0.0607 | 0.484 | 2.23 | 0.0984 | 1.25 | 0.068 | 0.888
C=CCC(OC(C)=O)[C@@H]1[C@@H](N(Cc2cccc3ccccc23)C(=O)c2cccc3ccccc23)c2cc(OCCCO)ccc2N1C(=O)c1ccc(-c2ccccc2)cc1 (stereo not given in full) | -0.0704 | -0.0014 (inactive) | 0.122 | -0.143 | 0.115 | 0.888 | -0.35 | -0.159 | 0.25 | -0.132
COC(=O)[C@@]1(Cc2ccc(F)cc2)[C@H]2c3cc(C(=O)N4CCCC4)n(CCc4ccc(O)c(O)c4)c3C[C@H]2CN1C(=O)c1ccccc1 | 0.601 | 0.41 (inactive) | 1.26 | 0.89 | 0.83 | 1.83 | 0.543 | -1.03 | -0.113 | -0.697
NC(=O)N1C(=O)C2C(C1=O)C1C=C(CCCO)C2C(c2cccs2)N1Cc1cccc(OC(F)(F)F)c1 (stereo not given) | 0.729 | -0.182 (inactive) | -0.023 | -0.0534 | 0.583 | 0.789 | -0.0259 | 1.07 | -0.0665 | 0.434
[N-]=[N+]=Nc1ccccc1[C@H]1OC(c2ccc(OCCCO)cc2)=N[C@@]1(Cc1ccccc1)C(=O)N1CCCCC1 | 0.899 | 0.498 (inactive) | 0.369 | 0.208 | 0.38 | 2.36 | 0.19 | 1.13 | 0.618 | 1.19
O=C1O[C@@H](c2ccccc2)[C@@H](c2ccccc2)N2[C@@H](c3ccccc3OCCO)[C@]3(C(=O)Nc4ccc(C#CCCO)cc43)[C@@H](C(=O)N3CCCCCCC3)[C@H]12 | 0.366 | 10.6 (active) | 2.26 | 1.23 | 0.972 | 5.27 | 1.6 | 1.3 | 1.72 | 1.2
O=C1NC(=O)C2C1C=CC(C(O)CCc1ccccc1)N2Nc1ccc(Cl)cc1Cl (stereo not given) | 0.709 | 0.118 (inactive) | -0.142 | 0.345 | 0.79 | 2.25 | 0.925 | 0.969 | -1.3 | -0.0165
CCOc1cc(C(O)C2C=CC3C(=O)N(c4ccccc4)C(=O)C3N2Nc2ccc(C#N)cc2)ccc1O (stereo not given) | 0.876 | 0.793 (inactive) | 0.0638 | -0.171 | 0.877 | 0.825 | 0.876 | -0.0645 | -0.879 | 1.03
COCCOC(=O)N1C(=O)[C@@]2(c3cc(C#Cc4ccc(OC)cc4)ccc31)[C@H](c1ccc(O)cc1)N1[C@H](c3ccccc3)[C@H](c3ccccc3)OC(=O)[C@H]1[C@@H]2C(=O)N1CCCCCCC1 | 0.802 | -0.182 (inactive) | 0.7 | -0.131 | 0.466 | 2.11 | 0.575 | 0.722 | -0.508 | 0.498
CCCC[C@@H]1C[C@H]1[C@@H](NC(=O)Cc1ccccc1)c1ccc(-c2ccccc2)cc1 | 0.83 | 0.378 (inactive) | -0.006 | -0.0242 | 0.66 | 2.02 | -0.273 | 0.214 | -0.436 | 0.453
COCCCNC(=O)[C@@]1(Cc2ccccc2CN=[N+]=[N-])N=C(c2ccc(OCCCO)cc2)O[C@H]1c1ccccc1 | 0.954 | 0.443 (inactive) | 0.269 | -0.0006 | 0.254 | 2.85 | 0.832 | 1.3 | -0.751 | 1.03
CC(C)Cc1ccc(CN2CC[C@@H](NC(=O)Nc3ccccc3)C2)cc1 | 0.476 | -0.119 (inactive) | -0.133 | -0.0974 | 0.119 | -0.104 | 0.397 | -0.0489 | 0.214 | -0.0211
COCCOC(=O)N1C(=O)[C@@]2(c3cc(C#Cc4ccc(OC)cc4)ccc31)[C@H](C(=O)Nc1nc3ccccc3s1)[C@H]1C(=O)O[C@H](c3ccccc3)[C@H](c3ccccc3)N1[C@@H]2c1ccc(OCCO)cc1 | -0.0497 | 0.308 (inactive) | 0.0493 | -0.0539 | 0.458 | 0.757 | -0.38 | 1.31 | 0.68 | 1.16
C[N+](C)(C)CCCC[C@@H]1NC(=O)[C@H]2C[C@@H](C(=O)NCCCCCCN)[C@@H](c3ccc(O)cc3)N2C1=O | 0.98 | 0.289 (inactive) | 0.201 | 0.14 | 0.685 | 1.08 | -0.186 | 1.23 | -0.117 | 1.13
C[C@]1(C(=O)NC2CC2)c2ccccc2C(=O)N(Cc2ccccc2)[C@H]1c1ccc(CO)cc1 | -1.91 | -0.504 (inactive) | -0.337 | -0.105 | 0.168 | -0.163 | 0.11 | -0.958 | -0.771 | -1.21
COc1ccc([Si](C)(C)[C@H]2[C@H](CCn3cc([C@H](O)c4ccccc4)nn3)O[C@@]3(C(=O)N(Cc4ccc(N5C(=O)c6cccc7cccc5c67)cc4)c4ccccc43)[C@@H]2C)cc1 | -0.601 | 0.389 (inactive) | -0.165 | -0.14 | 0.193 | 0.769 | 0.838 | 0.131 | -0.803 | 0.115
